Assay in all cases: NCI-60 one-dose screen, 48 h (100 = growth as untreated, 0 = no growth, -100 = all killed)
Experiment [1] has as its system HCT-15 colon. The note with it: 10 µM unless noted.
The subject of experiment [2] is HT29 colon. The note with it: 10 µM unless noted.
The test system of experiment [3] is SNB-75 CNS. The conditions noted are these: 10 µM unless noted.
The test system of experiment [4] is SNB-19 CNS. The note with it: 10 µM unless noted.
Experiment [5] relates to U251 CNS. The note with it: 10 µM unless noted.
The test system of experiment [6] is PC-3 prostate. The note with it: 10 µM unless noted.
Experiment [7] has as its system SK-MEL-5 melanoma. The conditions noted are these: 10 µM unless noted.
For experiment [8], the system named is UACC-62 melanoma. The note with it: 10 µM unless noted.
The subject of experiment [9] is LOX IMVI melanoma. The conditions noted are these: 10 µM unless noted.
The subject of experiment [10] is SK-MEL-28 melanoma. The note with it: 10 µM unless noted.
Experiment [11] concerns SK-MEL-2 melanoma. The conditions noted are these: 10 µM unless noted.
The subject of experiment [12] is SN12C renal. The note with it: 10 µM unless noted.
In experiment [13] the test system is UO-31 renal. The note with it: 10 µM unless noted.
Experiment [14] concerns TK-10 renal. The conditions noted are these: 10 µM unless noted.
Experiment [15] concerns ACHN renal. The note with it: 10 µM unless noted.
Experiment [16] concerns CAKI-1 renal. The note with it: 10 µM unless noted.
In experiment [17] the test system is A498 renal. The conditions noted are these: 10 µM unless noted.
The subject of experiment [18] is MOLT-4 leukemia. The conditions noted are these: 10 µM unless noted.
Experiment [19] relates to CCRF-CEM leukemia. The note with it: 10 µM.

About 83,000 compounds went through this panel and 20% of them were active in at least one assay; those are over-represented in the sample as a whole.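 A percent growth of 40 corresponds to 60% growth inhibition; 0 means no net growth; -100 means all cells died. Active threshold: below 10.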 A number with no mark means an inactive call. Activity calls are given as the source filed them.

As to `CC(O)CN(CCO)CCN(CCO)CC(C)O` (configuration not stated), the growth was 101% in experiment [1]; 100% in [2]; 98.7% in experiment [3]; 105% in [4]; 106% in experiment [5]; 106% in experiment [6]. Moreover, the growth is 106% in [7]; 101% in experiment [8]; 98% in experiment [9]; 106% in experiment [10]; 114% in experiment [11]; 104% in experiment [12]. In addition, the growth was 99.6% in experiment [13]; 103% in [14]; 102% in [15]; 95.1% in experiment [16]; 112% in [17]; 100% in experiment [18].
As for `CC(=O)OC1/C=C\CC/C=C\C1` (configuration not stated), the growth in experiment [1] was 98%; in experiment [2], 109%; in experiment [3], 82.6%; in experiment [4] it was 100%; in [5] it was 96.6%; in experiment [6] it was 96.4%. The growth in [7] was 98.8%; in experiment [8], 101%; in experiment [9], 106%; in experiment [10] it was 111%; in experiment [11], 109%; in [12] it was 95.8%. For the same compound, the growth is 93.5% in experiment [13]; 124% in experiment [14]; 96.3% in [15]; 99.2% in experiment [16]; 86.9% in [17]; 103% in experiment [19]. Besides, the growth in [18] is 116%.
As to `O=C(Nc1ccc(Cl)c(Cl)c1)O/N=C\c1c(Cl)ccc([N+](=O)[O-])c1Cl`, the growth in experiment [1] was -3.17% (active); in experiment [2], -73% (active); in experiment [3], 16.9%; in [4], 49.5%; in [5] it was 3.06% (active); in experiment [6] it was -8.42% (active). Besides, the growth in experiment [7] was 48.3%; in [8], -63.5% (active); in [9] it was -82.1% (active); in experiment [10] it was -12.3% (active); in [11] it was -4.77% (active); in experiment [12] it was -52.4% (active). Also, the growth in [13] was -32.6% (active); in experiment [14], -97.2% (active); in [15] it was -59.5% (active); in experiment [16], 7.78% (active); in [17], 46%; in [19], -19.3% (active). For the same compound, the growth in experiment [18] is -32.9% (active).
Take `CC(O)CN(CC(C)O)N(CC(C)O)CC(C)O` (configuration not stated): the growth is 93.6% in experiment [1]; 99.3% in [2]; 93.1% in [3]; 99.1% in [4]; 90.9% in [5]; 99.4% in [6]. The growth was 105% in [7]; 102% in [8]; 93.7% in experiment [9]; 107% in [10]; 121% in experiment [11]; 107% in experiment [12]. Moreover, the growth is 91.1% in experiment [13]; 99.3% in experiment [14]; 99% in experiment [15]; 98.9% in [16]; 104% in [17]; 102% in [18].
`CCOC(=O)/C(C#N)=C(/CC)OCC`: the growth in [1] was 109%; in experiment [2], 103%; in experiment [3], 90.8%; in experiment [4] it was 106%; in [5], 103%; in [6] it was 93.6%. Further, the growth is 110% in experiment [7]; 110% in [8]; 91.4% in [9]; 106% in [10]; 91.7% in experiment [11]; 109% in [12]. In addition, the growth in experiment [13] is 84.1%; in experiment [14], 91.9%; in [15], 94.6%; in [16], 95.4%; in [17], 122%; in [18], 85%.
For the compound `CCC(C)[C@H](NC(=O)Nc1cc(C(F)(F)F)cc(C(F)(F)F)c1)C(=O)N[C@@H](Cc1cn(C)cn1)C(=O)OC` (some centres not stated), the growth in experiment [1] is -83.2% [100 µM] (active); in experiment [2], -83.6% [100 µM] (active); in experiment [3], -100% [100 µM] (active); in experiment [4], -98.5% [100 µM] (active); in experiment [5] it was -98% [100 µM] (active); in [6], -93.7% [100 µM] (active). The growth is -97.9% [100 µM] (active) in [7]; -98.8% [100 µM] (active) in experiment [8]; -81.2% [100 µM] (active) in [9]; -95.3% [100 µM] (active) in [10]; -92.4% [100 µM] (active) in [11]; -82% [100 µM] (active) in experiment [12]. The growth in experiment [13] was -95.3% [100 µM] (active); in experiment [14] it was -98.7% [100 µM] (active); in [15], -98.4% [100 µM] (active); in [16] it was -99.6% [100 µM] (active); in experiment [17], -94.4% [100 µM] (active); in experiment [18], -54.9% [100 µM] (active).
Turning to `COC(=O)[C@H](Cc1cn(C)cn1)NC(=O)[C@H](CC(=O)OCc1ccccc1)NC(=O)Nc1cc(C(F)(F)F)cc(C(F)(F)F)c1`, the growth in experiment [1] was -82.2% [100 µM] (active); in experiment [2], -85.2% [100 µM] (active); in experiment [3], -98.6% [100 µM] (active); in experiment [4], -93% [100 µM] (active); in [5] it was -96.5% [100 µM] (active); in experiment [6], -94.1% [100 µM] (active). Moreover, the growth was -97.3% [100 µM] (active) in experiment [7]; -98.3% [100 µM] (active) in experiment [8]; -85.3% [100 µM] (active) in experiment [9]; -95.6% [100 µM] (active) in [10]; -92.6% [100 µM] (active) in experiment [11]; -91.1% [100 µM] (active) in experiment [12]. Moreover, the growth in experiment [13] was -96.3% [100 µM] (active); in experiment [14] it was -97.5% [100 µM] (active); in experiment [15] it was -98.6% [100 µM] (active); in experiment [16] it was -91.9% [100 µM] (active); in [17], -92.3% [100 µM] (active); in experiment [18] it was -62.8% [100 µM] (active).
With `O=C(NCCNCCO)c1cc([N+](=O)[O-])cc([N+](=O)[O-])c1O`, the growth is 106% in [1]; 104% in experiment [2]; 102% in experiment [3]; 102% in [4]; 99.3% in experiment [5]; 99.7% in experiment [6]. Further, the growth was 103% in experiment [7]; 101% in experiment [8]; 99.1% in experiment [9]; 106% in experiment [10]; 117% in [11]; 96.1% in experiment [12]. Besides, the growth was 95.9% in [13]; 101% in [14]; 107% in [15]; 100% in [16]; 106% in [17]; 94.3% in experiment [19]. In [18], the growth is 102%.

These data come from PubChem BioAssay (NCI).
